# Measured values published in PubChem BioAssay AID1043 (National Center for Advancing Translational Sciences (NCATS), 2008).
# Records with an inconclusive call do not appear. Activity calls are given as the source filed them. The call rests on the fitted dose curve.
# Assay: H358 Cell Viability Secondary Assay for qHTS Assay for Epigenetic Modulators
# Details: H358 NSCLC viability, MTS absorbance, 4 days
# Source text: NIH Molecular Libraries Screening Centers Network [MLSCN] NIH Chemical Genomics Center [NCGC] MLSCN Grant: 1 X01 MH079860-01 Assay Provider: Elisabeth D. Martinez, University of Texas SW Medical Center NCGC Assay Overview: This secondary assay characterizes selected actives identified in the qHTS of the Locus Derepression (LDR) assay (PubChem AID 597). The LDR assay detects the derepression of a GFP reporter that is stably integrated in a region of the genome of murine c127i mammary cells that is presumably silenced. Compounds that cause derepression of the locus to express GFP are identified by enumerating GFP positive cells using a laser-scanning microplate cytometer. Selected LDR actives were assayed for killing of H358 non-small cell lung carcinoma (NSCLC) cells. Certain epigenetic drugs, like histone deacetylase inhibitors, can block cancer cell growth. H358 cell viability was measured using Cell Titer 96 AQueous One (Promega), an assay which detects the ability of metabolically active cells to reduce a tetrazolium salt substrate (MTS), into a soluble formazan product that can be measured by colorimetry.
# NCGC Assay Protocol Summary Viability assays: H358 cells were plated in 96-well flat bottom tissue culture dishes (Corning) and grown overnight at 37 C and 5% CO2, then treated with increasing concentrations of compounds, incubated for four days, and assayed for viability using the Cell Titer 96 AQueous One kit (Promega) according to the manufacturer's protocol. Absorbance at 490 nm and 650 nm (reference) was measured by a Spectra Max (Molecular Devices). Data were normalized to the untreated control (100% viability). Each cell line was tested in one or two independent assays, each containing 4 or 8 replicates. For further details, see R.L. Johnson, W. Huang, A. Jadhav, C.P. Austin, J. Inglese, E.D. Martinez, A Quantitative High-Throughput Screen Identifies Potential Epigenetic Modulators of Gene Expression, Analytical Biochemistry (2007), doi: 10.1016/j.ab.2007.12.028
Compound,Potency,outcome
O=Nc1ccc(O)c2ncccc12,3000 nM (active),
CC(/C=C/C(=O)NO)=C\[C@@H](C)C(=O)c1ccc(N(C)C)cc1,40 nM (active),
CN1C(=S)SC(c2ccccc2)N(C)C1c1ccccc1 (centres undefined),,inactive
CC(C)C(=O)NC(c1ccc(N(C)C)cc1)c1ccc2cccnc2c1O (centres undefined),200 nM (active),
O=C(CSc1cccc2cccnc12)NCc1ccccc1,,inactive
CC(C)C(=O)NC(c1ccco1)c1ccc2cccnc2c1O (centres undefined),500 nM (active),
CN1CCN(Cc2cc(Cl)c3cccnc3c2O)CC1,2000 nM (active),
COc1ccc(C(NC(=O)C(C)C)c2ccc3cccnc3c2O)cc1 (centres undefined),200 nM (active),
CC(C)C(=O)NC(c1ccco1)c1cc([N+](=O)[O-])c2cccnc2c1O (centres undefined),6000 nM (active),
